Experimental data taken from PubChem BioAssay (Tox21).
Results filed as inconclusive are left out. The source made the active and inactive calls. Calls follow the shape of the dose curve; as a rule, active = well fitted cell-killing curve with a large enough effect in the repeat runs; inconclusive = weak or mixed curves, or effect the other way; inactive = flat fitted curve, though single readings scatter.

assay: cAMP Responsive Elements (CRE) small molecule antagonists, cell-based qHTS assay: qHTS cell viability counter screen (AID 2060913); settings: CRE-bla HEK293T viability, CellTiter-Glo luminescence, 5 h; series mostly up to 92.4 µM; viability change, negative = cytotoxic: at the top concentration; also: nearly all actives have a fitted effect of over 40% in size
Summary of the method: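 CRE-bla HEK293T cells (2,000/well, 18 h) given compound plus NKH477 0.25 uM final for 3 h at 37C; viability counter-screen by CellTiter-Glo luminescence in same wells after 30 min.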
% is scaled to controls: 0 for no effect and ±100 for the full control effect.

Q: With `CC[C@H]1OC(=O)[C@H](C)[C@@H](O[C@H]2C[C@@](C)(OC)[C@@H](O)[C@H](C)O2)[C@H](C)[C@@H](O[C@@H]2O[C@H](C)C[C@H](N(C)C)[C@H]2O)[C@](C)(O)C[C@@H](C)C(=O)[C@H](C)[C@@H](O)[C@]1(C)O` as the molecule, how does the “viability change, negative = cytotoxic” value read?
A: 4.9% [at 42.5 µM] (inactive)

Q: Which “viability change, negative = cytotoxic” value does the source give for `[Cl][Eu]([Cl])[Cl]` here?
A: -1.08% (inactive)

Q: With `CC(C)=CC1CC(C)CCO1` (centres undefined) as the molecule, how does the “viability change, negative = cytotoxic” value read?
A: 15.2% (inactive)

Q: Which “viability change, negative = cytotoxic” value does the source give for `CO/N=C(/C(=O)N[C@@H]1C(=O)N2C(C(=O)OCOC(=O)C(C)(C)C)=C(C)CS[C@H]12)c1csc(N)n1` here?
A: -0.287% [at 42.5 µM] (inactive)

Q: For `CCCCCCCCCCCCCCCCCC(=O)OCCCCCCCCCCCCCC(C)C`, which “viability change, negative = cytotoxic” value is on record?
A: -17.9% (inactive)

Q: For `CC(=O)CC(c1ccccc1)c1c(O)c2ccccc2oc1=O` (centres undefined), which Potency is on record?
A: inactive

Q: With `CC1(C)O[C@@H]2C[C@H]3[C@@H]4CCC5=CC(=O)C=C[C@]5(C)[C@@]4(F)[C@@H](O)C[C@]3(C)[C@]2(C(=O)CO)O1` as the molecule, how does the Potency read?
A: inactive

Q: For `O=C1C(N(CO)C(=O)NCO)N(CO)C(=O)N1CO` (centres undefined), which Potency is on record?
A: inactive

Q: Which “viability change, negative = cytotoxic” value does the source give for `C1COC(NC(C2CC2)C2CC2)=N1` here?
A: 2.2% [at 42.5 µM] (inactive)

Q: For `CC(C)C(=O)c1c(C(C)C)nn2ccccc12`, which “viability change, negative = cytotoxic” value is on record?
A: -0.393% [at 42.5 µM] (inactive)

Q: With `CC(C)CNCC(C)C` as the molecule, how does the “viability change, negative = cytotoxic” value read?
A: 5.82% (inactive)

Q: With `O=C1OCCO1` as the molecule, how does the “viability change, negative = cytotoxic” value read?
A: -2.43% (inactive)

Q: For `CC1(C)NC(=O)NC1=O`, which Potency is on record?
A: inactive

Q: With `CC(=O)N[C@H]1[C@H]([C@H](O)[C@H](O)CO)OC(C(=O)O)=C[C@@H]1N=C(N)N` as the molecule, how does the “viability change, negative = cytotoxic” value read?
A: 6.15% [at 42.5 µM] (inactive)

Q: With `CN1CCCC(CC2c3ccccc3Sc3ccccc32)C1` (centres undefined) as the molecule, how does the “viability change, negative = cytotoxic” value read?
A: -12.5% [at 42.5 µM] (inactive)

Q: For `Cc1cc(C)cc(O)c1`, which Potency is on record?
A: inactive

Q: With `CCCCC/C=C\C/C=C\CCCCCCCC(=O)NC(C)c1ccccc1` (centres undefined) as the molecule, how does the “viability change, negative = cytotoxic” value read?
A: 10.6% [at 42.5 µM] (inactive)

Q: With `Nc1ccc2cc3ccc(N)cc3nc2c1` as the molecule, how does the Potency read?
A: inactive

Q: For `NC1CCCCC1N` (centres undefined), which Potency is on record?
A: inactive

Q: With `Cc1ccc(Cl)cc1` as the molecule, how does the Potency read?
A: inactive

Q: Which “viability change, negative = cytotoxic” value does the source give for `C=CC(C)(C)CC(=O)OC` here?
A: 0.0318% (inactive)

Q: For `CCOc1ncc(F)c(=O)[nH]1`, which “viability change, negative = cytotoxic” value is on record?
A: 0.6% [at 42.5 µM] (inactive)

Q: With `CC(C)c1ccc2c(C(C)C)cc(C(C)C)c(S(=O)(=O)O)c2c1` as the molecule, how does the “viability change, negative = cytotoxic” value read?
A: -3.11% (inactive)

Q: Which Potency does the source give for `COc1ccc(C(=O)c2ccccc2)c(O)c1` here?
A: inactive

Q: Which “viability change, negative = cytotoxic” value does the source give for `CC(=O)Nc1ccc(OCCOCCOc2ccc(NC(C)=O)cc2)cc1` here?
A: 5.19% [at 42.5 µM] (inactive)

Q: For `CC(=O)O[C@H]1C[C@@H]2CC[C@@]1(C)C2(C)C`, which “viability change, negative = cytotoxic” value is on record?
A: 11.2% (inactive)

Q: With `O=C(O)/C=C/c1cnc[nH]1` as the molecule, how does the “viability change, negative = cytotoxic” value read?
A: 8.81% (inactive)

Q: Which Potency does the source give for `CC(O)CO` (centres undefined) here?
A: inactive

Q: Which “viability change, negative = cytotoxic” value does the source give for `COc1ccc(OC(F)(F)F)cc1CN[C@H]1CCCN[C@H]1c1ccccc1` here?
A: -22.3% (inactive)

Q: For `CCCCC/C=C\C/C=C\CCCCCCCC(=O)OC`, which Potency is on record?
A: inactive

Q: With `OCCCc1ccccc1` as the molecule, how does the Potency read?
A: inactive

Q: Which viability change, negative = cytotoxic does the source give for `Nc1c(NC/C=C\COc2cc(CN3CCCCC3)ccn2)c(=O)c1=O` here?
A: -0.847% [at 18.9 µM] (inactive)

Q: Which “viability change, negative = cytotoxic” value does the source give for `CC(C(=O)O)c1ccc(C(=O)c2ccccc2)s1` (centres undefined) here?
A: 2.88% [at 42.5 µM] (inactive)

Q: With `CC(=O)SCc1ccco1` as the molecule, how does the “viability change, negative = cytotoxic” value read?
A: 2.18% (inactive)

Q: Which “viability change, negative = cytotoxic” value does the source give for `CC(C)CCCCOC(=O)c1ccccc1C(=O)OCCCCC(C)C` here?
A: -0.351% (inactive)

Q: Which Potency does the source give for `CN(C)CCN(Cc1cccs1)c1ccccn1` here?
A: inactive

Q: With `N#CCCNCCC#N` as the molecule, how does the “viability change, negative = cytotoxic” value read?
A: 2.96% (inactive)

Q: Which Potency does the source give for `Nc1ccc(Nc2ccccc2)cc1` here?
A: inactive

Q: For `CC(C)(C)c1cc(Cc2cc(C(C)(C)C)c(O)c(C(C)(C)C)c2)cc(C(C)(C)C)c1O`, which Potency is on record?
A: inactive
